# Assay results as given in PubChem BioAssay AID1053125 (Broad Institute, 2014).
# Results with a measured potency or affinity are listed apart. The source made the active and inactive calls.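 The calls were made as follows: active = viability loss whose fitted half-maximal concentration is at most twice the top valid tested dose; inconclusive = flat curve with 30 to 70% loss, or poor fit; inactive = the rest.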
# Assay: HepG2 cell cytotoxicity, dose response, cytotoxicity control, ATP luminescence, cherry-pick, set 6 (AID 1053125);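 also: negative values mean loss of viability signal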
# Settings: HepG2 viability, ATP luminescence (CellTiter-Glo), 72 h; series mostly up to 26 µM; activity change, negative = cytotoxicity: at the top concentration
row,SMILES,"activity change, negative = cytotoxicity"
1,COc1c(Cl)cc(-c2noc(C)c2C(=O)NCc2ccc3c(c2)OCO3)cc1Cl,-5.56% (inactive)
2,Cc1cc(OC(=O)c2ccccc2Cl)ccc1N1C(=O)CCC1=O,58.8% (inactive)
3,CCNC(=O)c1cc2c(=O)n3cccc(C)c3nc2n(Cc2ccc(C)cc2)c1=N,-17.9% (inactive)
4,CCOC(=O)C(NC(=O)c1ccccc1)(OCC1(CC)COC1)C(F)(F)F (stereo not given),-2.01% (inactive)
5,CSc1ccc(Cn2c(C)c(C(=O)NCc3cccc(Cl)c3)sc2=O)cc1,-16% (inactive)
6,CSCCC1(C(=O)O)NC(c2ccccc2O)C2C(=O)N(C(C)C)C(=O)C21 (stereo not given),4.52% (inactive)
7,COc1ccc(Cn2nnnc2C(CC(C)C)N2CCC(C(N)=O)CC2)cc1 (stereo not given),-8.56% (inactive)
8,N=c1oc2cc(O)ccc2cc1C(=O)Nc1ccc(Br)cc1,-15.2% (inactive)
9,Cc1cccn2c(=O)c3cc(C(=O)NCCc4ccccc4)c(=N)n(CCCn4ccnc4)c3nc12,-14.1% (inactive)
10,CCOc1ccc(C2C(C#N)=C(N)Oc3cc(O)ccc32)cc1OCC (stereo not given),10% (inactive)
11,CN1CCc2c(sc(NC(=O)Cc3ccccc3)c2C#N)C1,-7.87% (inactive)
12,CC1=C(C(=O)N2CCN(c3cc(C)ccc3C)CC2)C2(CCCCC2)OC1=O,-6.7% (inactive)
13,Cn1nc(-c2ccc(Cl)cc2)c2cc(C(=O)N3CCN(c4ccccc4)CC3)sc21,-12.4% (inactive)
14,Cc1cc(=O)oc2cc(OC(=O)c3cncc(Br)c3)ccc12,4.96% (inactive)
15,N#Cc1c2ccc(OCC(N)=O)cc2n2ccccc12,-3.56% (inactive)
16,Cc1cccn2c(=O)c3cc(C(=O)NCc4ccc(F)cc4)c(=N)n(CCCN4CCOCC4)c3nc12,-7.84% (inactive)
17,COC(=O)c1cc(=O)n(Cc2ccc3c(c2)OCO3)c(=Nc2ccc(F)c(Cl)c2)s1,-1.78% (inactive)
18,COc1ccc(NC(=O)C2CCC(CNS(=O)(=O)c3cccs3)CC2)cc1 (stereo not given),4.3% (inactive)

row,SMILES,"activity change, negative = cytotoxicity"
1,CCCCN1C=C(C(=O)OC)C(c2ccccc2Cl)C(C(=O)OC)=C1,11.9% (inactive)
2,CCN1C=C(C(=O)OC)C(c2cccc(OC)c2OC)C(C(=O)OC)=C1,3.47% (inactive)
3,Cc1ccc2[nH]c3ccccc3c(=O)c2c1,-13.1% (inactive)
4,O=C(CCCn1c(=O)c2sccc2n(Cc2cc(=O)n3ccccc3n2)c1=O)NCc1ccco1,-8.29% (inactive)
5,CC(C)c1ccc(/C=C2\Oc3c(ccc(O)c3CN3CCN(C)CC3)C2=O)cc1,3.11% (inactive)
6,CCC(C)n1c(=N)c(C#N)cc2c(=O)n3cc(C)ccc3nc21 (stereo not given),5.59% (inactive)
7,Cc1ccc2nc3c(cc(S(=O)(=O)c4ccccc4)c(=N)n3Cc3ccco3)c(=O)n2c1,-15.1% (inactive)
8,CCOc1ccc2nc(NCCNC(=O)CC)c(C#N)cc2c1,5.54% (inactive)
9,O=C(COC(=O)c1cc(S(=O)(=O)N2CCCCC2)ccc1N1CCOCC1)c1ccccc1Cl,-11.1% (inactive)
10,O=C(O)c1[nH]c2ccccc2c1C(c1cc(Br)ccc1O)c1c(C(=O)O)[nH]c2ccccc12,-3.21% (inactive)
11,COC(=O)C1=CN(Cc2ccc(OC)c(OC)c2)C=C(C(=O)OC)C1c1cccc(F)c1,-1.56% (inactive)
12,Cn1cnc(S(=O)(=O)Nc2ccc(OC(F)(F)F)cc2)c1,-6% (inactive)
13,N#C/C(=C\c1ccco1)C(=O)Nc1cccc2ncccc12,-5.39% (inactive)
14,O=c1[nH]c2ccccc2nc1/C=C/c1ccccc1,-10.8% (inactive)
15,Cc1ccc(-n2c(C)cc(/C=N/NC(=O)Cn3c4ccccc4c(=O)c4ccccc43)c2C)cc1,-6.83% (inactive)
16,CSc1ccc(Cn2c(C)c(C(=O)NCCC#N)sc2=O)cc1,-4.93% (inactive)
17,O=C(c1cccc(Cl)c1)N1CCC(=O)N(C(COCc2ccccc2)Cc2ccccc2)CC1 (stereo not given),-2.11% (inactive)
